# Data taken from the supplement of paper PMC11417369.
# In all, about 25,000 sequences were measured (“ln(normalized median fluorescence intensity)”: median about 7.1, highest 2% from about 10 on). Many of the other results were omitted from the sample, so the highest values are more common in it than they were.
# Test system: PfSIP2 AP2 domain 1 (GST-tagged)
# Assay: gcPBM binding intensity (ln(normalized median fluorescence intensity)); higher = stronger DNA binding
# How it was run: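 The highest Masliner-normalised natural-log median intensity across replicate spots of either probe orientation is reported as binding intensity. GST-tagged P. falciparum DNA-binding domains expressed in E. coli were applied for 1 h to an Agilent 4 × 180k array of primer-extended double-stranded 36-bp intergenic genomic probes plus negative controls, and bound protein was detected with Alexa488 anti-GST antibody and scanned at 488 nm.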
row,Sequence,gcPBM binding intensity (ln)
1,ATAAATTTTTAAAAATATGAATTATGTAATTTGTGA [CACACA_negctrl_site1621],6.92
2,TTTTTTTTTTTTTTGTGTACATATAATGCACATTAT [XGTACX_site6505],8.07
3,ATAAAAATTGATTATACACACGCGCCCAGACAACAA [CACACA_site5870],7.24
4,ATAAAAATAAAAAGTGTGCACACAAAAATATATATA [GTGCAC_site9931],8.78
5,ATTTTCTTTTCCATAGTGCAATATAATTATCCATCA [GTGCAC_site9547],8.36
6,TACAATTCGTAATACACACACATATAAATAAATATT [CACACA_site7720],7.28
7,TAATTATAATAATAACGTACATATATAAAATGGTGA [XGTACX_site8434],7.21
8,TATTTTATCATTTGCACACGCACACCCACATAAAAA [CACACA_site354],8.03
9,TACGCACAAAAATATACACACACACCGATATATTTA [CACACA_site9213],7.15
10,TTTGTGTTTATAAATTGTACAAAGGTGCAAGAAGAA [XGTACX_site2159],11.2
11,TTTGAGTGCACATACACACAGACATACATTTAAATA [CACACA_site3403],11.9
12,TTAGCAGGACGTTTGGTGCACGTACTGTTTTTCTTT [GTGCAC_site9856],10.3
13,ACATTCAATCTACTGTGTACATATTAAACTTTGAAA [XGTACX_site2913],7.49
14,CTAAAAATCTTTTGTTGTACTTTTAGATAATCAGGA [XGTACX_site3968],7.06
15,CCCTATATAAATAGCTGTACATTTGAACATGTTCAG [XGTACX_site2187],6.97
16,ACATATTATATATGTGTGCACATATATATATATTTA [GTGCAC_site9591],8.7
17,AAAAATAAATATATATGTACACATATGTATACAATA [XGTACX_site4692],7.03
18,ATTATCAATATGAAGGTGCATTTAAATAATATTTAC,10.7
19,TAATTATGCAGACACACACACACACCCAACTAAAAA [CACACA_site2569],7.27
20,GTTAATATTTTTGGGGGTACTTAAAAAAAAAAAAAA [XGTACX_site1477],7.78
21,TTGCATTAATTTATGTGTACATATAAATTTTTATTT [XGTACX_site3060],7.41
22,TATTTTTAACAGTGCACACATAACTTAATTATATGT [CACACA_site2194],10.6
23,ATATATGTATTTAATACACACAAAACTTTCATTCCA [CACACA_site3531],6.9

row,Sequence,gcPBM binding intensity (ln)
1,TGTTGTATATCTCTATATAGCTATATTGTATATATA [TGCATGCA_negctrl_site323],6.97
2,TCATAAATATAAAGTGTGCACTTGAATAATATGTAT,9.52
3,ATAATGAAGACTTTTTTACACACTTCATATATTATA [CACACA_site8630],6.96
4,TTTCCTCATTTTATCATACACACTTGTTTATATGTG [CACACA_site8202],6.92
5,TATATAGAGAGATATGCACACTGTATGAATGCCCCC [CACACA_site5476],9.53
6,TAAAAGAAATAATATACACACATATATAAAAATAAA [CACACA_site1329],6.86
7,TACGTTATGTTGAATAGTACAATTTGGTGAACAGGT [XGTACX_site1729],7.51
8,ATAATGTAAAAGTAAACACACACATATATATATACA [CACACA_site8793],7.06
9,CGCGCACCCAGACACACACACACACCCATATATATA [CACACA_site2203],10.8
10,TTAAAAGAATATAATGCACACATTATTTTATTTTAT [CACACA_site3772],7.03
11,TATGGTATATACAACACACACACATATGTATATATA [CACACA_site927],7.14
12,AAAAAAAAAAAACACACACACACACCCAAATATATA [CACACA_site150],7.14
13,CCGTATATTTTATATAGTACTCATCATATATTTTTA [XGTACX_site5560],6.96
14,ATGTAAGTTGTGCATTCACACACATATATATATATA [CACACA_site9086],9.26
15,ATATTTTTATTTAAATCACATCATTTTGTTTATTTG [CACACA_negctrl_site1056],6.95
16,ATAACAAAATGAAGAGTGCATTACCAAGTGGGTAAA [GTGCAC_site9450],8.64
17,AAGAACAAATATGAGGTGCAACACAATATATTATTA [GTGCAC_site9965],10.5
18,AAAAAATAAAAAATATGTACACATTCAAAATTTTAC [XGTACX_site8479],6.91
19,ATTTTGTGTAGTGATGCATGTTATATATATATTTGA [TGCATGCA_site422],7.33
20,TTTTAGCACTTATTATAAGATATCAAAAAGATGGGT [XGTACX_negctrl_site325],7.32
21,AGTATAAATAAATCATAAACATATATATATATATAT [GTGCAC_negctrl_site356],9.25
22,ACACATGTATTTGGTGCATGTTGTTAAAAAAATATT [TGCATGCA_site795],10.8
23,TTTTAAAAAACAAACACACACGTAGAAAAAAAAAAA [CACACA_site4608],6.99

row,Sequence,gcPBM binding intensity (ln)
1,ACAAAGTAAAATAATGCATGTAGGTATACATAATTA [TGCATGCA_site607],6.64
2,TGTATGTTTGGGTGCACACATAAATATTATATATAG [CACACA_site3397],12.2
3,TCACATTTTGGACACGTGCACATATATTTGATACAT,8.43
4,AATTTTTTTTTTTTTTTTTTTTATATATGTGTGTGT [XGTACX_negctrl_site129],7.29
5,AAATATAATATATGCACACATACATACAGATATATA [CACACA_site4235],7.09
6,AAAAAAATAAGGTGCACACAAAAAAAAAAAAAAAAA [CACACA_site812],12.4
7,TTTTGTAATGTGAATATTTGTATATTATTTGTATAT [CACACA_negctrl_site1677],7.03
8,TTTGATTTTAATGTGTGTACACATTTATTTATATAA [XGTACX_site4806],7.74
9,ATGTTTGAGCCTAAGGTGCATATAAAAATATATGTG [GTGCAC_site9690],10.7
10,TTTTTTATTAAATATATATAATAATAATAATTTGTA [CACACA_negctrl_site1719],6.88
11,ATCTCTACAAAGTGCACACACGTAAAAACATATATA [CACACA_site6046],10.8
12,TTATAAAAGACAAAAGTGCATATATACATATGTATA,8.27
13,TTTTCTCTAAAAAGGTGTACAACTAATAATGCACTG [XGTACX_site6074],9.09
14,ATATATATATATATAACACACGTGTATTTATCTGTA [CACACA_site5922],9.33
15,ATTTATTTATTTATATGTACATATATATATATATAT [XGTACX_site339],9.54
16,ATATATTTATTAAGGTGTACAAAAATTATGTTGCAT [XGTACX_site7546],7.16
17,TTTTTTTTTTTTTTGGTGCACATAGAAATTCTAAAA [GTGCAC_site9809],11.3
18,AAAATACACGATAGTTGTACATTAAATGTATACAAT [XGTACX_site360],6.91
19,TTTATATATTATTAATGTACAAAATTTTTATTGCAT [XGTACX_site3329],6.96
20,AAAATACGAATATAAACATGCACCATATAGAACAAA [TGCATGCA_site925],10.7
21,TGATATTATTATAAGGTGCTTAAAAATAAAGATAAT [GTGCAC_site9539],7.78
22,GAACAAATTACAAGTTGTACTTTATGTAAATTATTA [XGTACX_site5304],6.76
23,GGACTTAAATAAAATGGTACAGAATTTATATATATT [XGTACX_site8214],6.83

row,Sequence,gcPBM binding intensity (ln)
1,TTGCAATAATGTTGCACACTAAATAGTCATATATAA [CACACA_site263],7.31
2,TGTGCACGCATATACACACACAAATACAATGATAAA [CACACA_site6656],10.6
3,TTTTTTATTTTGTGCACACACATAAAAATATAAATA [CACACA_site6497],9.8
4,AAAAAAAAAAATATATTATTTTACTTGTTTATTTTA [CACACA_negctrl_site1447],6.68
5,TTAATAATTAATTATAGTACACATTTATATTAATAA [XGTACX_site190],7.03
6,TATATATCAATATTTACACACATGCGCCCACATAAA [CACACA_site7185],7.57
7,AAAAATATAATATAATGTACACATAAACAAAAAAAA [XGTACX_site3658],7.04
8,ATAATAAAAATAAGAGAATAAAAATGCAATTTAATG [CACACA_negctrl_site878],6.81
9,TATTTAAAATAATAACAAAATTAACATAAATATATA [GTGCAC_negctrl_site472],6.82
10,AGGTAGAAAAAAGACACACACATTAGATATTTATAT [CACACA_site6313],6.87
11,TAAAGATGAAATATCACACATATATAAATATATAAA [CACACA_site4580],6.69
12,TATTTTTGGTTATGTGTGCACTATGAACAACAAAAT,10.5
13,TTATCAATAAAATGCACACACTGTAATATTATTAAA [CACACA_site6055],7.18
14,TTGAAAAATCAGCACACACACAAATACATACATATT [CACACA_site7505],7.03
15,AAATATTTTTAGAGTGCATGTAATAAAAATATAATG [TGCATGCA_site19],10.1
16,GGAGCACCCAGACACACACACACATATATATATATA [CACACA_site336],9.19
17,AATATTAAACAAAATAAATATATAAAAAATAAATAA [GTGCAC_negctrl_site93],6.79
18,TCATATTTCCATAGGAGTACATAAAAAAAATAATAT [XGTACX_site7601],7.06
19,TAAATATAAAAATGCACACACACAAAAAAAAAAAAA [CACACA_site895],7.44
20,TATATATTTTCTTTTGCACACTGTTTTCCTTTTTTT [CACACA_site2739],7.02
21,TATTTTTTTTGTTAGGTGCATTTACATTTATTTTTA,9.93
22,TGTAGAAATGGGTGCACACACATATAAAATCTATAT [CACACA_site7224],12.2
